{"source": "PubChem BioAssay AID431", "about": "(Sanford-Burnham Center for Chemical Genomics, 2006)", "note": "About 1,100 (1.7%) of roughly 63,000 compounds were called active. The full list was thinned out, with actives kept by preference. Measured potencies and affinities stand elsewhere. A number with no mark means an inactive call.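 How the source made its calls: active means compounds whose percent cytotoxicity in the single-dose primary screen, scaled between solvent and toxic-drug controls, exceeds 50; inactive means the rest.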"}
{"experiment": "cytotoxicity in KRAS-transformed pancreatic duct cells, primary screen, cell-based, fluorescence, HTS (AID 431);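 further: 0% = DMSO solvent wells and 100% = doxorubicin-treated wells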", "settings": "HPDE-C7K KRASV12 cells, Alamar Blue viability, 48 h; at 10 µM; hits give high values"}
{"smiles": "CCn1c(SCC(=O)c2ccc(Cl)cc2)nnc1-c1ccoc1C", "cytotoxicity": "12.2%"}
{"smiles": "CCOC(=O)C1CCN(Cc2ccc(O)c3ncccc23)CC1", "cytotoxicity": "-4.5%"}
{"smiles": "O=C(Nc1nccs1)c1ccc(COc2ccc(F)cc2)o1", "cytotoxicity": "5%"}
{"smiles": "Nc1nnnn1/N=C/c1cccc(Oc2ccccc2)c1", "cytotoxicity": "-6.8%"}
{"smiles": "O=C(NCCc1ccc(Cl)cc1)C1CCN(S(=O)(=O)N2CCCC2)CC1", "cytotoxicity": "-2.3%"}
{"smiles": "Fc1ccc(CN2CCCCCCC2)c(F)c1", "cytotoxicity": "4.9%"}
{"smiles": "COc1ccc(CC(=O)Nc2cccc(-c3nnc(-c4ccc(C)cc4)o3)c2)cc1OC", "cytotoxicity": "18.8%"}
{"smiles": "Cc1cc2c(c(=O)n1CCN(C)C)C(c1ccncc1)C(C#N)=C(N)O2", "note": "(stereo unspecified)", "cytotoxicity": "20.9%"}
{"smiles": "O=C(Nc1ccccc1C(=O)N1CCN(Cc2ccccc2)CC1)c1ccccn1", "cytotoxicity": "8.7%"}
{"smiles": "CCOC(=O)c1ccccc1NC(=O)Cn1c(-c2nonc2N)nc2ccccc21", "cytotoxicity": "58.5% (active)"}
{"smiles": "CCCSc1nnc(NC(=O)Nc2ccc(F)cc2)s1", "cytotoxicity": "75.2% (active)"}
{"smiles": "COc1ccc(N2C(=O)CC(Sc3nccc(C)n3)C2=O)cc1", "note": "(stereo unspecified)", "cytotoxicity": "9.4%"}
{"smiles": "N#Cc1c(NC(=O)Cn2c(=O)oc3ccccc32)oc(-c2ccccc2)c1-c1ccccc1", "cytotoxicity": "52% (active)"}
{"smiles": "Cc1ccc(C(=O)CSc2nnc(CNc3ccc(C)cc3C)n2Cc2ccco2)cc1", "cytotoxicity": "30.1%"}
{"smiles": "COc1ccc(CN(C(=O)CSc2nnc(-c3ccccc3F)o2)c2ccc(F)cc2)cc1", "cytotoxicity": "16.8%"}
{"smiles": "O=C(CN1C(=O)COc2ccccc21)N(Cc1cccnc1)Cc1cccc(F)c1", "cytotoxicity": "-1.8%"}
{"smiles": "CCOc1cccc(-c2nc3cc(C)ccc3o2)c1", "cytotoxicity": "-4.3%"}
{"smiles": "CC1(C)CC(=O)C2=C(C1)OC(N)=C(C#N)C2c1cccc(OC(=O)c2ccco2)c1", "note": "(stereo unspecified)", "cytotoxicity": "-2.4%"}
{"smiles": "O=S(=O)(Nc1cccc(-c2cn3ccsc3n2)c1)c1ccc(F)cc1", "cytotoxicity": "42.2%"}
{"smiles": "CC(=O)c1cccc(NC(=O)CN(Cc2ccccc2)S(C)(=O)=O)c1", "cytotoxicity": "-3.4%"}
{"smiles": "COc1ccc(-c2cc(C(=O)Nc3ccccc3SC)no2)cc1OC", "cytotoxicity": "1.4%"}
{"smiles": "Cn1c(=O)c2ccccc2n(Cc2ccccc2F)c1=O", "cytotoxicity": "2.5%"}
{"smiles": "CCn1c(SCC(=O)Nc2ccc(S(=O)(=O)Nc3ccccn3)cc2)nnc1-c1ccncc1", "cytotoxicity": "-0.6%"}
{"smiles": "Cc1nc(Sc2nnnn2-c2ccccc2)c(C#N)c(C)c1C", "cytotoxicity": "-8%"}
{"smiles": "CC1(C)Cc2c(C#N)c(N3CCN(C(=O)c4ccco4)CC3)nc(-c3ccco3)c2CS1", "cytotoxicity": "44.2%"}
{"smiles": "COc1ccc2[nH]c(=O)c(C(c3nnnn3C(C)(C)C)N(Cc3ccco3)CC3CCCO3)cc2c1", "note": "(stereo unspecified)", "cytotoxicity": "-29.6%"}
